Luciferase inh: inhibitors of firefly (Photinus pyralis) luciferase; P08659; AID 1347043; purified P. pyralis luciferase, luminescence, biochemical; Potency, µM (highest dose often 115 µM), usual class: inhibitors; actives 2.5% (n = 76,000); note: nearly all actives have a fitted effect of over 65% in size
Target sequence (P08659 whole entry, looked up): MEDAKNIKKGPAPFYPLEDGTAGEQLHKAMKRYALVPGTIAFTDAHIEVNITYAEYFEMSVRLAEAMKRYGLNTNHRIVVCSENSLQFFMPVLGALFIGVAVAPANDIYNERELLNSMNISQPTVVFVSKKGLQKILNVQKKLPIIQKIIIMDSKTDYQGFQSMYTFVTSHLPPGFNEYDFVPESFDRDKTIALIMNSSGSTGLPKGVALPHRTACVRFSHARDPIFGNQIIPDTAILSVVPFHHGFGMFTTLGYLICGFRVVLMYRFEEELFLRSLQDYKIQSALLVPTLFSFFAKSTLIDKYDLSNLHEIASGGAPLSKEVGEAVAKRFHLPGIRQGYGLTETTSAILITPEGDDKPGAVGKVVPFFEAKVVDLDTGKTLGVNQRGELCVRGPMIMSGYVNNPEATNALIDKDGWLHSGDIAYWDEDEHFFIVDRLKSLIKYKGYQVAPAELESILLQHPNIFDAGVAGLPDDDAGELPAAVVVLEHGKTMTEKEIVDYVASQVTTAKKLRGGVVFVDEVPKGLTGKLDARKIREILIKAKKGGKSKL
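Cell-free enzyme assay, 10nM P. pyralis luciferase, luciferin and ATP each at 10uM. Inhibition profiled over a 6-point titration, read as luminescence.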
GPT2 inh: blocks human glutamate pyruvate transaminase 2; Q8TD30; Recombinant GPT2, coupled pyruvate oxidase/HRP Amplex Red fluorescence; Potency, µM (doses to about 57.7 µM), for the others: at the highest dose activity change, negative = inhibition, hits mostly inhibitors; actives 0.25% (n = 100,000); AID 1671188; note: nearly all actives have a fitted effect of over 60% in size
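Fluorescence of coupled pyruvate oxidase/HRP/Amplex Red system (50uM Amplex, 30 min, dark) reports pyruvate formed by GPT2. Enzyme reaction: 10ng/uL GPT2, 2mM L-alanine, 250uM a-KG, 30 min room temperature, pH 7.5; 50uM AOA control.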
HEK293 tox: HEK 293 cell cytotoxicity | Potency, µM (titrated, usually from 115 µM), inactives show at the highest dose activity change, negative = cytotoxicity, usual class: inhibitors | actives 6.6% (n = 94,000) | HEK 293 viability, ATP luminescence (CellTiter-Glo), 48-72 h; note: nearly all actives have a fitted effect of over 60% in size
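Read-out: CellTiter-Glo ATP luminescence. Cells: HEK 293, 250 cells/well. Exposure: 48 or 72 hr, 37 degree Celsius.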
NIH3T3 tox: cytotoxic compounds in NIH 3T3 cells. NIH 3T3 viability, CellTiter-Glo ATP luminescence, 48-72 h. Potency, µM (titrated, usually from 96.7 µM), without a hit: at the top dose activity change, negative = cytotoxicity, hits mostly inhibitors. actives 4.3% (n = 94,000). AID 1345082; note: nearly all actives have a fitted effect of over 55% in size
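Cytotoxicity is measured as loss of cellular ATP: NIH 3T3 cells (400/well) are exposed to compound for 48 or 72 hr at 37 °C, then CellTiter-Glo luminescence is imaged after 10 min at room temperature.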
hNpr1 antagonist: human Npr1 receptor antagonism | P16066 | actives 1.6% (n = 76,000) | Potency, µM (doses to about 46.3 µM), inactives show at the highest dose activity change, negative = inhibition, usual class: inhibitors | HEK293 hNpr1 GloSensor cGMP, ANP-stimulated luminescence; calls by dose curve; note: nearly all actives have a fitted effect of over 60% in size
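HEK293 cells stably expressing human Npr1 and cGMP GloSensor pGS-40F, loaded 2 h with 2% GloSensor reagent, given compound 30 min at room temperature. Luminescence read before and 20 min after 0.1 nM hNppA.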
Active calls of the source: *; ! = a repeat was not active; [ ] = dose if it differs, or a comment. A selection: hits, their analogues and other compounds. The true share with any hit is near 10%. Unless noted, calls come from the whole dose curve; as a rule, active = well fitted curve in the direction sought with a large enough effect; inconclusive = small, poorly fitted or top-dose-only effect, or another doubt; inactive = no such curve, though single readings can be large; an effect the other way counts as inactive or inconclusive. % is set by controls: 0 for no effect and ±100 for the full control effect; potency is the fitted concentration of half-maximal effect.

What do the screens show for `c1ccc(CN2CCNc3cnc(-c4ccc(N5CCOCC5)cc4)cc3C2)cc1`?
Luciferase inh: 20µM*; GPT2 inh: 1%[88.5 µM]; HEK293 tox: 50µM*; NIH3T3 tox: inconclusive; hNpr1 antagonist: 28µM*

How did N#Cc1cccc(-c2cn3cc(C(=O)NCc4ccccc4)nc3s2)c1 do in these assays?
GPT2 inh: inactive; HEK293 tox: inconclusive; NIH3T3 tox: inconclusive

How did COCCN1CCCCCC(O)c2cc(C(=O)N(C)Cc3ccc(N4CCCCC4)cc3)ccc21 (centres undefined) do in these assays?
Luciferase inh: inactive; GPT2 inh: inconclusive; HEK293 tox: inconclusive; NIH3T3 tox: 40µM*; hNpr1 antagonist: -24%

How did CC1CCC2(CC1)OCC(C(=O)NCc1ccccc1F)N2C(=O)c1ccccc1F (centres undefined) do in these assays?
Luciferase inh: inactive; GPT2 inh: -9%; HEK293 tox: 79µM*; NIH3T3 tox: -24%; hNpr1 antagonist: 5%

Results for COc1ccccc1-c1[nH]ncc1CN1CCCCCNC(=O)[C@@H]2CCC[C@@H]21 ?
Luciferase inh: inactive; GPT2 inh: 3%; HEK293 tox: -3%; NIH3T3 tox: -15%; hNpr1 antagonist: -1%

What do the screens show for `O=C(c1n[nH]c2c1CCCC2)N1CCC2(CC1)N=C(c1ccccc1)NO2`?
Luciferase inh: 28µM*; GPT2 inh: inactive; HEK293 tox: inconclusive; NIH3T3 tox: -16%; hNpr1 antagonist: -24%

Results for CCn1ncc(NC(=O)Cn2ncc3cc(-c4ccc(C(=O)N(C)C)cc4)ccc32)n1 ?
Luciferase inh: 6.3µM*; GPT2 inh: inconclusive; HEK293 tox: 45µM*; NIH3T3 tox: -21%; hNpr1 antagonist: -12%

What do the screens show for `CC1Oc2ccc(NC(=O)c3cccs3)cc2CN(CCc2ccc(F)cc2)C1=O` (centres undefined)?
Luciferase inh: inactive; GPT2 inh: 4%; HEK293 tox: inconclusive; NIH3T3 tox: -29%; hNpr1 antagonist: -10%

How did CN1Cc2ccc(NCc3ccccc3)nc2C(C)(C(=O)NCCc2cnc[nH]2)C1 (centres undefined) do in these assays?
Luciferase inh: inactive; GPT2 inh: 2%[88.5 µM]; HEK293 tox: inconclusive; NIH3T3 tox: inconclusive; hNpr1 antagonist: 0%[70.6 µM]

What do the screens show for `CN(C)c1ccc(CN[C@H]2CC(C)(C)[C@@H]3C[C@@](C)(O)CC[C@]23CCC(=O)NCCc2c[nH]c3ccccc23)cc1`?
Luciferase inh: inactive; GPT2 inh: inconclusive; HEK293 tox: 18µM*; NIH3T3 tox: 18µM*; hNpr1 antagonist: -9%

How did COc1ccc(-c2noc(-c3ncn4c3COC(c3ccc(F)cc3)C4)n2)cc1OC (centres undefined) do in these assays?
Luciferase inh: inactive; GPT2 inh: inactive; HEK293 tox: inconclusive; NIH3T3 tox: 28µM*; hNpr1 antagonist: 4%

How did COc1ccc2cc(C(=O)N3CCC(Cc4ccc(C(=O)NC5CC5)cc4)CC3)[nH]c2c1 do in these assays?
Luciferase inh: inactive; GPT2 inh: inactive; HEK293 tox: 35µM*; NIH3T3 tox: 28µM*; hNpr1 antagonist: inconclusive

How did C=CCN1C[C@H]2COc3cc(OC)ccc3[C@H]2N(C(=O)Cc2ccccc2)CCC1=O do in these assays?
HEK293 tox: -17%; NIH3T3 tox: inconclusive

What do the screens show for `Cc1ccc(-c2cccc(CN3CCCC3C(=O)NC(C)C)c2)cc1Cl` (centres undefined)?
HEK293 tox: 22µM*; NIH3T3 tox: 22µM*

How did Fc1ccc(-c2ccc3ncc(Nc4ccccn4)n3n2)cc1 do in these assays?
Luciferase inh: inactive; GPT2 inh: -20%[88.5 µM]; HEK293 tox: 89µM*; NIH3T3 tox: inconclusive; hNpr1 antagonist: -13%[70.6 µM]

What do the screens show for `COCCNc1ncc(-c2cccc(O)c2)c2c1OCC2`?
Luciferase inh: 28µM*; GPT2 inh: inactive; HEK293 tox: -60%[230 µM]; NIH3T3 tox: -54%[174 µM]; hNpr1 antagonist: 0%[70.6 µM]

How did O=C1NCc2ccccc2CC12CCN(Cc1ccc(-c3ccccc3)cc1)CC2 do in these assays?
GPT2 inh: -5%; HEK293 tox: 32µM*; NIH3T3 tox: 25µM*

How did COc1ccc(OC)c(S(=O)(=O)N2CCCCCCNC(=O)CC2)c1 do in these assays?
Luciferase inh: inactive; GPT2 inh: inactive; HEK293 tox: -7%; NIH3T3 tox: -11%; hNpr1 antagonist: 3%

Results for COc1ccccc1C(=O)N1CCC2(CC1)OC(=O)N(CCOc1ccccc1)C2(C)c1cccnc1 (centres undefined) ?
Luciferase inh: inactive; GPT2 inh: inactive; HEK293 tox: -23%; NIH3T3 tox: inconclusive; hNpr1 antagonist: -2%

How did CSc1cccc(NC(=O)O[C@@H]2CC[C@]3(C)C(CC[C@@H](O)[C@H]3CC(=O)N3CCCC3)[C@]2(C)CO)c1 (some centres undefined) do in these assays?
Luciferase inh: inactive; GPT2 inh: 2%; HEK293 tox: inconclusive; NIH3T3 tox: inconclusive; hNpr1 antagonist: 2%

What do the screens show for `O=C(NCc1cccc(F)c1)c1nc2c(o1)CCN(Cc1cccc(F)c1F)CC2`?
Luciferase inh: inactive; GPT2 inh: -2%[88.5 µM]; HEK293 tox: 50µM*; NIH3T3 tox: 45µM*; hNpr1 antagonist: inconclusive

How did COc1ccc(C2Cn3nnc(C(=O)N4CCC(C(=O)Nc5cc(C)cc(C)c5)CC4)c3CO2)cc1 (centres undefined) do in these assays?
Luciferase inh: inactive; GPT2 inh: 0%; HEK293 tox: 35µM*; NIH3T3 tox: 45µM*; hNpr1 antagonist: 0%

Results for O=C(NCCCc1ccccc1)C1CCN(Cc2ccccc2-c2ccccc2F)CC1 ?
HEK293 tox: 22µM*; NIH3T3 tox: inconclusive

How did CN(C)CCCOCC1(C)COc2ccc(C(=O)Nc3cccc(Cl)c3)cc2N1 (centres undefined) do in these assays?
Luciferase inh: inactive; GPT2 inh: -6%[88.5 µM]; HEK293 tox: 35µM*; NIH3T3 tox: inconclusive; hNpr1 antagonist: -7%[70.6 µM]

How did COc1cccc(-c2ccc(CN3CCCC(NC(C)=O)C3)cc2)c1 (centres undefined) do in these assays?
GPT2 inh: inactive; HEK293 tox: inconclusive; NIH3T3 tox: -41%

What do the screens show for `CN1CC(=O)N(c2ccc(Cl)cc2)Cc2c(NC3CCCCC3)ncnc21`?
Luciferase inh: inactive; GPT2 inh: 2%; HEK293 tox: inconclusive; NIH3T3 tox: inconclusive; hNpr1 antagonist: 6%

Results for CCNC(=O)N1CC2=CC(C)(C)COc3ccc(OC)c(c32)C1C(=O)OCC (centres undefined) ?
HEK293 tox: inconclusive; NIH3T3 tox: -17%

Results for CN(Cc1cccnc1)C1CN(C(=O)c2ccccc2F)C1 ?
GPT2 inh: 3%; HEK293 tox: 0%; NIH3T3 tox: inactive

What do the screens show for `Cc1ccc(-c2noc([C@@H]3C[C@@H](O)CN3Cc3ccc(S(C)(=O)=O)cc3)n2)cc1F`?
Luciferase inh: 71µM*; GPT2 inh: 1%[88.5 µM]; HEK293 tox: inconclusive; NIH3T3 tox: inconclusive; hNpr1 antagonist: 2%[70.6 µM]

Source: PubChem
